The source of these data is PubChem BioAssay AID588579 (National Center for Advancing Translational Sciences (NCATS), 2011).

Structures are written as SMILES. “And” between values parts separate entries of the source, which are not always exact repeats. Equal entries are not always repeated. Among all 400,000 compounds or so, about 2,200 (0.55%) were called active. Entries that show only a call come without a potency. Another 1% or so got no clear call; they are omitted. The call rests on the fitted dose curve; in most records, active means well fitted inhibition curve with a large enough effect; inconclusive means small, poorly fitted or top-dose-only effect, or another doubt; inactive means no such curve, though single readings can be large or run the other way. The sample as a whole holds a higher share of actives than the screen did. A structure can be active in one record and inactive in another.
Potency means the concentration at half of the fitted maximal effect.

DNA polymerase kappa (Homo sapiens), sequence (Q9UBT6 whole entry, looked up): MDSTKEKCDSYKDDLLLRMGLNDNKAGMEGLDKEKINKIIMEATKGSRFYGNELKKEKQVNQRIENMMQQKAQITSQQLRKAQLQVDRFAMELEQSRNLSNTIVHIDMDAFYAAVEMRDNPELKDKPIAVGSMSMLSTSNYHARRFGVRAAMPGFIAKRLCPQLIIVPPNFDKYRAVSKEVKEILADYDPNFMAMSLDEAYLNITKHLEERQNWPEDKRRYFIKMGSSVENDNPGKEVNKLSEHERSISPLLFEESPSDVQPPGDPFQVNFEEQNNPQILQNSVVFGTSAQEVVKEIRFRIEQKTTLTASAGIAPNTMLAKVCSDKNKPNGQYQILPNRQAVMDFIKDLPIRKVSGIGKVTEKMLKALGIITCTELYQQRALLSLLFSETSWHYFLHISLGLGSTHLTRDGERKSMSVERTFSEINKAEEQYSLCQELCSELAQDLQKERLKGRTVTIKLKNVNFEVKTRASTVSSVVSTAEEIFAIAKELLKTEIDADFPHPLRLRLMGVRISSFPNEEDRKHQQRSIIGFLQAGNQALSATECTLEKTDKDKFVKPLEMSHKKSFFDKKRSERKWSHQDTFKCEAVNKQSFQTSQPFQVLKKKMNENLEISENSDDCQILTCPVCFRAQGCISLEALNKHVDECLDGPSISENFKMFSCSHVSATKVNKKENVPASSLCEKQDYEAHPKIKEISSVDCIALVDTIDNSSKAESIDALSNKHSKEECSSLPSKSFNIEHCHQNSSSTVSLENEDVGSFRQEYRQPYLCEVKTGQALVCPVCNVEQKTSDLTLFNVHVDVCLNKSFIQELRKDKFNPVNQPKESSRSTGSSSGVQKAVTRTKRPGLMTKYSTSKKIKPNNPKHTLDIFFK

The assay concerns the target DNA polymerase kappa (Homo sapiens) (UniProt Q9UBT6). The assay can be described thus: qHTS for Inhibitors of Polymerase Kappa. To be noted: purified Pol kappa, fluorescent DNA synthesis assay, 10 min; series mostly up to 60.1 µM. As to the method: The processing and repair of DNA interstrand crosslinks (ICL) in eukaryotic cells are extremely complex, potentially involving multiple DNA repair and damage tolerance pathways, including homologous recombination, nucleotide excision repair, translesion synthesis (TLS), and cell cycle checkpoints.
To that end, in a collaboration between the Oregon Health & Science University and the NIH Chemical Genomics Center a 1536-well high-throughput screen was developed. This fluorescent screen was assayed against the NIH Molecular Libraries Small Molecule Repository (MLSMR) to discover inhibitors of Pol Kappa.
NIH Chemical Genomics Center [NCGC]
NIH Molecular Libraries Probe Centers Network [MLPCN]
Assay Submitter (PI): Stephen Lloyd, Oregon Health & Science University
Three microliters of reagents (buffer in column 3 and 4 as negative control and 10 nM Pol kappa in columns 1, 2, and 5-48) were dispensed into a 1536-well black solid-bottom plate. Compounds (23 nL) were transferred via Kalypsys pin tool equipped with 1536-pin array. The plates were then incubated for 15 min at room temperature, and 1 uL substrate (50 nM final concentration) were then added to start the reaction and kinetically read twice at 0 min and 10 min on the Viewlux reader
In general terms: qHTS replaces the single test concentration by a dilution series.
Take `Cc1cccc2c3c(ccc12)C1=C(C(=O)C3=O)C(C)CO1` (centres undefined): the Potency was 20 µM (active).

With `c1ccc(CN2CC[C@@]3(CCCNC3)C2)cc1`, the Potency result is “inactive”.

Take `CCCCCCCCc1[se]c2ccccc2c1Br`: the Potency entry was “inactive”.

On to `NCCCCC(N)C(=O)O` (centres undefined), for which the Potency result was “inactive”.

`N[C@H](C(=O)O)c1cc(=O)[nH]o1`: the Potency result is “inactive”.

Regarding `CCCN(C/C=C/I)C1CCc2ccc(O)cc2C1` (centres undefined), the Potency result was “inactive”.

`C=CCSSCC=C`: the Potency entry was “inactive”.

Regarding `C[C@@H]1C[C@H]2CC[C@H](O2)[C@H](C)C(=O)O[C@@H](C)C[C@@H]2CC[C@@H](O2)[C@@H](C)C(=O)O[C@H](C)C[C@H]2CC[C@H](O2)[C@H](C)C(=O)O[C@@H](C)C[C@@H]2CC[C@@H](O2)[C@@H](C)C(=O)O1`, the Potency result is “inactive”.

Regarding `CN[C@@H]1C[C@H]2O[C@@](C)([C@@H]1OC)n1c3ccccc3c3c4c(c5c6ccccc6n2c5c31)C(=O)NC4`, the Potency entry was “inactive”.

Turning to `COc1ccc(N2C(=O)/C(=C/c3ccco3)C(=O)NC2=S)cc1`, the Potency was 4.47 µM (active).

On to `COc1ccc(C2Oc3c(I)c(OC)cc(OC)c3CC2O)cc1OC` (centres undefined), for which the Potency entry is “inactive”.

Turning to `CC(CCC(=O)O)C1CCC2C3C(O)C[C@@H]4CC(O)CC[C@@]4(C)C3CC[C@@]12C` (some centres undefined), the Potency result was “inactive”.

For `O=C1NC(=O)N(c2ccccc2)C(=O)/C1=C/c1ccc([N+](=O)[O-])s1`, the Potency was 31.6 µM (active).

In the case of `CC(=O)OC1C2CCC3C1(CC(O)[C@@]1(O)[C@@H](CC(O)C1(C)C)[C@]3(C)O)C[C@@]2(C)O` (some centres undefined), the Potency entry was “inactive”.

For the molecule `CC(C)(C)c1ccc(CN2C(=O)CN=C(c3ccccc3)c3ccccc32)cc1`, the Potency entry was “inactive”.

Take `C[C@H]1C/C=C/[C@@H]2[C@@H]3O[C@]3(C)[C@@H](C)[C@H]3[C@H](Cc4ccccc4)NC(=O)[C@]32OC(=O)O/C=C/[C@](C)(O)C1=O`: the activity, negative = inhibition was -10.2% [at 12 µM] (inactive).

For `CC[C@]1(O)C(=O)OCc2c1cc1n(c2=O)Cc2cc3ccccc3nc2-1`, the Potency entry was “inactive”.

In the case of `CO[C@H]1[C@@H](O)[C@@H](C)O[C@H](O[C@H]2[C@H](Oc3cccc4c(O)c5c(=O)oc6ccc(C)c7c(=O)oc(c34)c5c67)O[C@H](C)[C@H](O)[C@@H]2O)[C@@H]1O`, the Potency is 35.5 µM (active).

Regarding `C[C@@]12CC[C@H]3[C@@H](CC[C@]4(O)C[C@H](O)CC[C@@]34C=O)[C@]1(O)CC[C@@H]2C1=CC(=O)OC1`, the activity, negative = inhibition was -6.33% [at 12 µM] (inactive).

Regarding `CCN1C[C@]2(C)CC[C@H](O)[C@@]34[C@@H]5CC6[C@@H](OC)C[C@@](O)([C@@H]5[C@@H]6O)[C@H](C[C@@H]23)[C@H]14`, the activity, negative = inhibition is -3.02% [at 12 µM] (inactive).

For `CN1CCN(C(=O)O[C@@H]2c3nccnc3C(=O)N2c2ccc(Cl)cn2)CC1`, the Potency entry is “inactive”.

As for `CN(C)[C@@H]1C(=O)C(C(N)=O)=C(O)[C@@]2(O)C(=O)C3=C(O)c4c(O)cccc4[C@@](C)(O)C3CC12` (some centres undefined), the Potency entry was “inactive”.

Take `CC(C)(O)c1[se]c2ccccc2c1I`: the Potency result was “inactive”.

For the molecule `C=CCN1CCC2(C)c3cc(O)ccc3CC1[C@@H]2C` (some centres undefined), the Potency entry was “inactive”.

For `CO[C@@H]1C[C@@H](C[C@H]2CC[C@H](C)[C@@H]([C@@H](C)C(=O)O)O2)O[C@]2(O[C@](C)([C@H]3CC[C@@](C)(C4OC([C@H]5O[C@@](O)(CO)[C@H](C)C[C@@H]5C)C[C@@H]4C)O3)C[C@H]2C)[C@@H]1C` (some centres undefined), the Potency result was “inactive”.

Take `N#CC(C#N)=Cc1cc(O)c(O)c([N+](=O)[O-])c1`: the Potency was 2.82 µM (active).

Take `NC[C@H](O)c1ccc(O)cc1`: the activity, negative = inhibition was -4.18% [at 12 µM] (inactive).

With `COC1CC(OC2CC[C@@]3(C=O)C4CC[C@]5(C)C(C6=CC(=O)OC6)CC[C@@]5(O)C4CC[C@]3(O)C2)OC(C)C1O` (some centres undefined), the Potency result was “inactive”.

As to `Cc1cc(/C=C2/C(=O)NC(=O)N(Cc3ccco3)C2=O)c(C)n1-c1ccc(C(=O)O)cc1`, the Potency was 50.1 µM (active).

With `c1ccc(N2CC[C@@]3(CCCNC3)C2)nc1`, the Potency entry is “inactive”.

On to `CN(C)C[C@H]1CCCC[C@]1(O)c1cccc(O)c1`, for which the Potency entry is “inactive”.

`CCN1C[C@]2(COC)C(O)C[C@H](OC)[C@@]34C5C[C@]6(O)C(OC)C(O)[C@](OC(C)=O)(C5C6OC(=O)c5ccccc5)C(C(OC)C23)C14` (some centres undefined): the Potency result is “inactive”.

Consider `O=C(Nc1cccc(F)c1)N1CC[C@@]2(CCCN(C(=O)Oc3ccccc3)C2)C1`, for which the Potency result is “inactive”.

Turning to `COc1ccc2[nH]cc(CCNCc3ccc(Br)cc3)c2c1`, the Potency result was “inactive”.

As to `CC(C)(c1ccc(OC[C@@H]2CO2)cc1)c1ccc(OC[C@H]2CO2)cc1`, the Potency result was “inactive”.

Take `CC[N+](C)(CC)CCC[n+]1c(-c2ccccc2)c2cc(N)ccc2c2ccc(N)cc21`: the Potency was 6.31 µM (active).

As for `O=C1CC(=O)N(Cc2ccccc2)C(=O)N1CCCCCCN1C(=O)CC(=O)N(Cc2ccccc2)C1=O`, the Potency is 22.4 µM (active).

Take `CC1=CC(=O)C2=C(C)C[C@H](O)[C@H]3[C@H](C)C(=O)O[C@@H]3C12` (some centres undefined): the Potency result was “inactive”.

Regarding `c1ccc2sc(SNC3CCCCC3)nc2c1`, the Potency entry was “inactive”.

Consider `N[C@H](Cc1o[nH]c(=O)c1Cl)C(=O)O`, for which the Potency result was “inactive”.

Turning to `Fc1ccc(C(OCCN2CCN(C/C=C\c3ccccc3)CC2)c2ccc(F)cc2)cc1`, the Potency entry is “inactive”.

As to `CCN(CC)c1nc(C)cc(OP(=S)(OC)OC)n1`, the Potency entry is “inactive”.

As to `CN(C)C1C(=O)C(C(N)=O)=C(O)[C@@]2(O)C(=O)C3=C(O)c4c(O)cccc4[C@@](C)(O)C3C[C@@H]12` (some centres undefined), the Potency entry was “inactive”.

As for `C/C(=C\C=C/[C@@H](C)C(=O)O)[C@H]1CN[C@H](C(=O)O)[C@@H]1CC(=O)O`, the Potency entry was “inactive”.

Turning to `C[C@]12O[C@H](C[C@@]1(O)C(=O)O)n1c3ccccc3c3c4c(c5c6ccccc6n2c5c31)CNC4=O`, the Potency entry was “inactive”.

As for `CCCCCCCCCCCCN=C(N)N`, the Potency result was “inactive”.

Take `COc1cccc(N2C(=O)NC(=O)/C(=C\c3ccc([N+](=O)[O-])s3)C2=O)c1`: the Potency is 25.1 µM (active).

`C[C@@H]1C[C@@H]2O[C@H]2/C=C\C=C\C(=O)Cc2c(Cl)c(O)cc(O)c2C(=O)O1`: the Potency was 39.8 µM (active).

With `O=C(N/N=C/c1ccc([N+](=O)[O-])o1)c1cc([N+](=O)[O-])cc([N+](=O)[O-])c1O`, the Potency result is “inactive”.

Turning to `COC([CH2][Hg])CNC(=O)c1ccccc1OCC(=O)O` (centres undefined), the Potency result is “inactive”.

As to `CC(=O)[O][Sn]([c]1ccccc1)([c]1ccccc1)[c]1ccccc1`, the Potency result was “inactive”.

`CN1[C@@H]2CC[C@H]1CC(OC(=O)c1cc(Cl)cc(Cl)c1)C2` (some centres undefined): the Potency entry was “inactive”.

With `CC(C)(Cc1c[nH]c2ccc(Cl)cc12)NCCOc1ccccc1OCC1CC1`, the Potency result is “inactive”.

As for `Nc1ccc(-c2ccc(N)c(N)c2)cc1N`, the Potency entry is “inactive”.

As to `Cc1c(C(=O)O)cccc1-n1c(C)cc(/C=C2\C(=O)NC(=O)N(c3ccc4c(c3)OCO4)C2=O)c1C`, the Potency was 44.7 µM (active).

As to `CN=C(NC#N)NCCSCc1nc[nH]c1C`, the Potency result was “inactive and 28.2 µM (active)”.

Take `CCCCC/C=C\C/C=C\C/C=C\C/C=C\CCCCCC(=O)NCCO`: the Potency result was “inactive”.

Consider `c1ccc(CCCCN2CCC(c3ccccc3)CC2)cc1`, for which the Potency entry was “inactive”.

With `CC[C@@H]1CN2CC[C@@H]1C[C@H]2[C@H](O)c1ccnc2ccc(OC)cc12`, the Potency entry is “inactive”.

`N#Cc1cc(Br)c(O)c(Br)c1`: the Potency result is “inactive”.

In the case of `ClCCN(CCCl)c1ccc(C=Nc2ccc(/C=C/c3ccnc4ccccc34)cc2)cc1`, the Potency result is “inactive”.

Regarding `C[C@@]12CCC3C(CC[C@@H]4CC(O)CC[C@@]34C)C1CCC2O` (some centres undefined), the Potency entry is “inactive”.

For `C[C@]12CC[C@@H]3c4ccc(O)cc4C[C@@H](CCCCCCCCCS(=O)CCCC(F)(F)C(F)(F)F)C3[C@@H]1CC[C@@H]2O` (some centres undefined), the Potency result was “inactive”.

For the molecule `O=C1CCc2cccc3c2N1CC3`, the activity, negative = inhibition is -11.9% [at 12 µM] (inactive).
